Bioassay records: PubChem, several laboratories
MPTP block: permeability transition pore inhibition. isolated mouse mitochondria, Ca2+ swelling absorbance, 30 min. inhibition, % at 10 µM. 360,000 compounds, 1.4% hits. AID 602449;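 active = inhibition of 50% or more, scaled per plate between neutral and stimulator controls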;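 also: 0% = DMSO wells given calcium and 100% = 1 mM EGTA wells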
ADAM17 inh: ADAM17 inhibition, QFRET primary screen | recombinant ADAM17, EDANS/DABCYL FRET peptide cleavage | inhibition, % at 6.95 µM | P78536 | 370,000 compounds, 0.83% hits;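 active = inhibition above the mean of compounds lying between control limits plus 3 SD, set per campaign, cut at about 8.5% in these data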;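 also: 0% = DMSO-only wells as the low control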
Pemphigus Ab inh: human desmoglein-3 autoantibody binding inhibition | P32926 | DSG3-coupled beads, scFv-anti-DSG3-GFP binding, flow cytometry; stronger effect = lower value | binding (percent of control), % at 10 µM | 310,000 compounds, 0.48% hits | AID 588358;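 active = binding more than 3 SD below its plate's average and above zero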;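 also: hits lower antibody fragment binding to DSG3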
ADAM10 inh: inhibits human ADAM10; O14672; recombinant ADAM10, EDANS/DABCYL FRET peptide cleavage, 3 h; inhibition, % at 7 µM; 370,000 compounds, 0.62% hits; AID 720582;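 active = inhibition above a per-campaign cutoff equal to the mean of compounds falling between control-based bounds plus 3 SD, cut at about 20% in these data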;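 also: 0% = DMSO wells while the 100% control is not disclosed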
Target sequence (O14672 214-748 limits assumed): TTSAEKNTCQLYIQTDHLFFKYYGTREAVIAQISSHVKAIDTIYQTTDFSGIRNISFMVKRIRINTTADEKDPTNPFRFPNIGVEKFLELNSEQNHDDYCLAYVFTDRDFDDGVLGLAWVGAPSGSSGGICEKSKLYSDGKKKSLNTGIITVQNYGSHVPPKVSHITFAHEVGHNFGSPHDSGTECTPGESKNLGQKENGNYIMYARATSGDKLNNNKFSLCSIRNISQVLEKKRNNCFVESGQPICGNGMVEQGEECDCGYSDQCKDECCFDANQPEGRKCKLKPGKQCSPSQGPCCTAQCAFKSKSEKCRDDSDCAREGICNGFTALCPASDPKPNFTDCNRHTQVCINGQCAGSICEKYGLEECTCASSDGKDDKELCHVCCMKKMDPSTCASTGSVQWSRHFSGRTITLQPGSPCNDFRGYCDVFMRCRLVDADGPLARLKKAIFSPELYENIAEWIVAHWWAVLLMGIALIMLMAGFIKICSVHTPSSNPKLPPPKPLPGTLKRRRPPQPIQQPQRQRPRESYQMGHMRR
KLK7 zymogen act: activates the human kallikrein-7 zymogen; P49862; purified proKLK7, EDANS-DABCYL substrate fluorescence; 100% is mature enzyme control, 0% vehicle; activation, % at 7 µM; 370,000 compounds, 0.9% hits;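 active = activation above the mean of all tested compounds plus 3 SD, computed per campaign excluding outliers beyond control limits, cut at about 13% in these data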
rCAG RNA binder: molecules binding r(CAG) RNA repeats; r(CAG) RNA repeat, TO-PRO-1 dye displacement fluorescence; AID 651821; 370,000 compounds, 1.3% hits; inhibition, % at 3 µM;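 active = inhibition above the plate cutoff, the mean of all test compounds on that plate plus 3 SD, cut at about 35% in these data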;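 also: 0% = DMSO alone and 100% = 100 µM mitoxantrone as full dye displacement; higher means more dye released from RNA so lower well fluorescence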
Numbers without * were called inactive; ! = not confirmed by another sample. The list is not random: actives were taken first. Their share in the collection is about 4.7%.

What do the screens show for `COc1ccc(CCNC(=O)c2cc3c(=O)n4cccc(C)c4nc3n(CCCN3CCOCC3)c2=N)cc1`?
MPTP block: -1; ADAM17 inh: -84; Pemphigus Ab inh: 97; ADAM10 inh: -251; KLK7 zymogen act: 0; rCAG RNA binder: 5

What do the screens show for `CCOc1ccc(NC(=O)c2ccc(NC(=O)CSc3nc4ccccc4c(=O)[nH]3)cc2)cc1`?
MPTP block: -1; ADAM17 inh: -6; Pemphigus Ab inh: 81*; ADAM10 inh: 0; KLK7 zymogen act: 0; rCAG RNA binder: 1

Results for COc1ccc(CCNC(=O)C2CCN(Cc3nc(-c4ccc(Cl)cc4)oc3C)CC2)cc1OC ?
MPTP block: 5; ADAM17 inh: -3; Pemphigus Ab inh: 87; ADAM10 inh: -4; KLK7 zymogen act: 0; rCAG RNA binder: -7

Results for Cc1ccc(NC(=O)c2cccc3c2-c2ccccc2C3=O)cc1C ?
MPTP block: 9; ADAM17 inh: -3; Pemphigus Ab inh: 100; ADAM10 inh: -6; KLK7 zymogen act: 0; rCAG RNA binder: 18

How did Cc1noc(NS(=O)(=O)c2ccc(NC(=O)CSc3nnc(-c4ccccc4)n3C3CCCCC3)cc2)c1C do in these assays?
MPTP block: -3; ADAM17 inh: -3; Pemphigus Ab inh: 108; ADAM10 inh: -6; KLK7 zymogen act: 0; rCAG RNA binder: 63*

What do the screens show for `O=c1c2ccccc2[nH]c(=S)n1CCCN1CCOCC1`?
MPTP block: -6; ADAM17 inh: -4; ADAM10 inh: -2; KLK7 zymogen act: 0; rCAG RNA binder: 1

Results for CCOC1=C2[C@@H](CN(S(=O)(=O)c3ccc(C)cc3)[C@H]2c2ccccc2)[C@H]2C(=O)N(Cc3ccccc3)C(=O)[C@H]2C1 ?
MPTP block: 2; ADAM17 inh: -1; ADAM10 inh: -3; KLK7 zymogen act: 1; rCAG RNA binder: 8

How did CCOC(=O)C1=CCN(S(=O)(=O)c2ccccc2Cl)C1c1cccc(C)c1 (stereo not drawn) do in these assays?
MPTP block: 1; ADAM17 inh: 3; ADAM10 inh: -4; KLK7 zymogen act: 1; rCAG RNA binder: 0

How did NSc1nc(N)c2nc(-c3ccccc3)c(-c3ccccc3)nc2n1 do in these assays?
MPTP block: 1; ADAM17 inh: -70; Pemphigus Ab inh: 67*; ADAM10 inh: -175; KLK7 zymogen act: 0; rCAG RNA binder: 20

How did CC(=O)c1ccc(N2CCN(C(=O)CCCn3c(=S)[nH]c4cc5c(cc4c3=O)OCO5)CC2)cc1 do in these assays?
MPTP block: 6; ADAM17 inh: 1; ADAM10 inh: 25*; KLK7 zymogen act: 0; rCAG RNA binder: 1

What do the screens show for `CCn1c(-c2csc(-c3ccccc3)n2)n[nH]c1=S`?
MPTP block: 6; ADAM17 inh: -1; Pemphigus Ab inh: -34*; ADAM10 inh: -9; KLK7 zymogen act: 0; rCAG RNA binder: 4

Results for Cc1ccc(C)c(N2CCN(C(C(=O)NC3CCCC3)C(C)C)CC2)c1 (stereo not drawn) ?
MPTP block: -1; ADAM17 inh: 1; ADAM10 inh: -1; KLK7 zymogen act: 0; rCAG RNA binder: 1

Results for COc1ccccc1OCCOc1ccccc1/C=N/n1cnnc1 ?
MPTP block: -1; ADAM17 inh: -1; Pemphigus Ab inh: 108; ADAM10 inh: 1; KLK7 zymogen act: 0; rCAG RNA binder: 1

What do the screens show for `O=c1[nH][nH]c2cc(=O)n(-c3ccc(Cl)cc3)nc12`?
MPTP block: -4; ADAM17 inh: 0; Pemphigus Ab inh: 90; ADAM10 inh: 5; KLK7 zymogen act: 0; rCAG RNA binder: 43*

How did CCOc1ccccc1C(=O)Nc1cc(OC)ccc1OC do in these assays?
MPTP block: 3; ADAM17 inh: 3; Pemphigus Ab inh: 100; ADAM10 inh: 0; KLK7 zymogen act: 0; rCAG RNA binder: 2

How did Cc1ccc(CN2CCN(C(=O)c3ccncc3)CC2)cc1 do in these assays?
MPTP block: 1; ADAM17 inh: -2; Pemphigus Ab inh: 62*; ADAM10 inh: -10; KLK7 zymogen act: 0; rCAG RNA binder: -4

Results for Cc1ccc2nc(-c3cccc(Br)c3)c(Cc3ccsc3)n2c1 ?
ADAM17 inh: -6; ADAM10 inh: -30; KLK7 zymogen act: 0; rCAG RNA binder: 11

What do the screens show for `COc1cccc(/C=C2\SC(=S)N(NC(=O)c3ccncc3)C2=O)c1`?
MPTP block: -3; ADAM17 inh: -4; Pemphigus Ab inh: 101; ADAM10 inh: -3; KLK7 zymogen act: 0; rCAG RNA binder: 16

Results for Nc1c(-c2cccc(Cl)c2)cnn1-c1cccc(C(F)(F)F)c1 ?
MPTP block: 35; ADAM17 inh: 8.6*; Pemphigus Ab inh: 98; ADAM10 inh: 19; KLK7 zymogen act: 0; rCAG RNA binder: -1

What do the screens show for `Cc1ccc2c(c1C)NC(C(=O)O)C1CC=CC21` (stereo not drawn)?
MPTP block: 5; Pemphigus Ab inh: 35*

How did CCOc1ccc(N2CC(C(=O)Nc3ccc(N4CCOCC4)cc3)CC2=O)cc1 (stereo not drawn) do in these assays?
MPTP block: -10; ADAM17 inh: 1; Pemphigus Ab inh: -10*; ADAM10 inh: 0; KLK7 zymogen act: 0; rCAG RNA binder: -2

Results for COc1ccc(NC(=O)c2ccc3ccccc3c2)cc1 ?
MPTP block: 1; ADAM17 inh: 0; Pemphigus Ab inh: 97*; ADAM10 inh: 12; KLK7 zymogen act: 2; rCAG RNA binder: 7

What do the screens show for `CC[C@]12c3[nH]c4ccc(Cl)cc4c3CCN1C(=O)[C@@H](CC(=O)NCC13CC4CC(CC(C4)C1)C3)C[C@@H]2C(=O)N1CCN(C(=O)c2ccco2)CC1`?
MPTP block: -1; ADAM17 inh: 5; Pemphigus Ab inh: 106; ADAM10 inh: 35*; KLK7 zymogen act: -1; rCAG RNA binder: 15

How did Cn1c(SCc2ccc(F)cc2)nnc1-c1cnccn1 do in these assays?
MPTP block: 0; ADAM17 inh: -1; Pemphigus Ab inh: 76*; ADAM10 inh: -5; KLK7 zymogen act: 1; rCAG RNA binder: -4

Results for CC(C)(O)CC[C@@H](O)[C@](C)(O)C1CC[C@@]2(O)C3=CC(=O)[C@]4(O)C[C@@H](O)[C@@H](O)C[C@]4(C)C3CC[C@]12C (stereo partly drawn) ?
MPTP block: 0; ADAM17 inh: -5; Pemphigus Ab inh: 106; ADAM10 inh: -7; KLK7 zymogen act: 0; rCAG RNA binder: -3

Results for C[C@H](CO)N1C[C@H](C)[C@@H](CN(C)C(=O)Cc2cccnc2)Oc2ncc(C#CCc3ccccc3)cc2C1=O ?
ADAM17 inh: -6; ADAM10 inh: -5; KLK7 zymogen act: 0; rCAG RNA binder: 10

Results for Nc1c(S(=O)(=O)c2ccccc2)cnc2c(-c3ccc(F)cc3)cnn12 ?
MPTP block: -1; ADAM17 inh: -5; Pemphigus Ab inh: -18*; ADAM10 inh: -6; KLK7 zymogen act: 0; rCAG RNA binder: 2

Results for Nc1ccc(S(=O)(=O)c2cc(O)c3ccccc3c2O)cc1 ?
MPTP block: 4; ADAM17 inh: 0; Pemphigus Ab inh: 100; ADAM10 inh: 0; KLK7 zymogen act: -1; rCAG RNA binder: 57*

How did O=C(COC(=O)CN1C(=O)c2ccccc2C1=O)Nc1ccccc1C(F)(F)F do in these assays?
MPTP block: -1; ADAM17 inh: -4; Pemphigus Ab inh: 84*; ADAM10 inh: -18; KLK7 zymogen act: 0; rCAG RNA binder: 0

How did O=C(OC12CCCN(C1)/C(=C/c1cccnc1)C2)c1ccc(F)cc1 (stereo not drawn) do in these assays?
ADAM17 inh: -3; ADAM10 inh: -4; KLK7 zymogen act: 0; rCAG RNA binder: 0
